Results filed as inconclusive are left out. Unmarked numbers belong to inactive results. Active and inactive are the calls of the source. Calls follow the shape of the dose curve; as a rule, active = well fitted cell-killing curve with a large enough effect; inconclusive = small, poorly fitted or top-dose-only effect, or effect the other way; inactive = no such curve, though single readings can be large or run the other way. *1 amine or outer side, *2 acyl side, *3 side chain or, on linkers, in order; H or OH if unused. Where a SMILES comes first, the peptide text is derived from it. Bridges are numbered along the chain shown (N, C = ends). Roman numbers before positions name the chains, in order. [ ]: non-standard residue; d: D form. Actinocin(9to1) = Cc1c2oc3c(C)ccc(C(=O)[*:1])c3nc-2c(C(=O)[*:2])c(N)c1=O; NMeV = CN[C@H](C(=O)O)C(C)C; Sar = CNCC(=O)O
What follows are compounds tested on PA-1 (assay: Confirmatory qHTS for gynecologic anti-cancer compounds from libraries of approved drugs and bioactive compounds). Details: gynecologic cancer cell panel viability, ATPlite luminescence, 48 h; series mostly up to 57.6 µM; activity change, negative = viability loss: at the top concentration.
How it was run: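 ATP-based luminescent viability (ATPlite) after 48 h drug treatment at 37 °C, 5% CO2, across 57.5 uM–0.977 nM in 1:3 steps. Cells seeded at 1,000 per well 16 h beforehand; IC50 values computed, HEK 293T as selectivity control.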
`CNC(=O)c1nn(C)c2c1C(C)(C)Cc1cnc(Nc3ccc(N4CCN(C)CC4)cc3)nc1-2` was tested, and the Potency was 0.769 µM (active). In the case of `OCCNC1CCCc2c1[nH]c1ccc(-c3ccccc3)cc21` (stereo not given), the Potency is reported as 27.3 µM (active). In the case of `COc1cc2nccc(Oc3ccc(NC(=O)Nc4cc(C)on4)c(Cl)c3)c2cc1OC`, the Potency is reported as 5.44 µM (active). For `COc1ccc2c(c1)c(CC(=O)O)c(C)n2C(=O)c1ccc(Cl)cc1`, the Potency was 27.3 µM (active). With `O=C(c1ccc(F)c(F)c1Nc1ccc(I)cc1F)N1CC(O)([C@@H]2CCCCN2)C1` the Potency was 15.3 µM (active). For `Nc1ccc(C(=O)Nc2cccc(-c3nc(N4CCOCC4)c4oc5ncccc5c4n3)c2)cn1`, the Potency was 12.2 µM (active). `COc1cc(Nc2ncc3c(n2)-c2ccc(Cl)cc2C(c2c(F)cccc2OC)=NC3)ccc1C(=O)O` was tested, and the Potency was 0.193 µM (active). In the case of `O=C(c1ccc(/C=C/c2n[nH]c3ccccc23)cc1)N1CCNCC1`, the Potency is reported as 6.11 µM (active). In the case of `CCCCc1nc2cc(/C=C/C(=O)NO)ccc2n1CCN(CC)CC`, the Potency is reported as 0.385 µM (active). With `C[C@@H](Oc1cc(-c2cnn(C3CCNCC3)c2)cnc1N)c1c(Cl)ccc(F)c1Cl` the Potency was 6.85 µM (active). `COc1cc2c(NC3CCN(C(C)C)CC3)nc(C3CCCCC3)nc2cc1OCCCN1CCCC1` was tested, and the Potency was 17.2 µM (active). For `CCC1C(=O)N(C)c2cnc(Nc3ccc(C(=O)NC4CCC(N5CCN(CC6CC6)CC5)CC4)cc3OC)nc2N1C(C)C` (stereo not given), the Potency was 0.0769 µM (active). With `COc1cc2c(Oc3ccc(-c4cnc(Nc5ccc(F)cc5)n(C)c4=O)cc3F)ccnc2cc1OCCCN1CCOCC1` the Potency was 21.7 µM (active). `Cc1ccc(C(=O)N(CCCN)C(c2nc3cc(Cl)ccc3c(=O)n2Cc2ccccc2)C(C)C)cc1` (stereo not given) was tested, and the Potency was 0.0172 µM (active). `CN(c1nccc(=O)[nH]1)C1CCN(c2nc3ccccc3n2Cc2ccc(F)cc2)CC1` was tested, and the “activity change, negative = viability loss” value was -2.59%. For `Nc1ccccc1NC(=O)c1ccc(CNC(=O)OCc2cccnc2)cc1`, the Potency was 1.53 µM (active). `Cc1ccc(C(=O)Nc2ccc(Oc3cc4cnn(C)c4cc3-c3cn[nH]c3)c(F)c2)c(=O)n1-c1ccc(F)cc1` was tested, and the Potency was 10.9 µM (active). `CNc1nc(Nc2ccc(C(=O)N3CCOCC3)cc2OC)ncc1Cl` was tested, and the “activity change, negative = viability loss” value was 3.04%. For `COc1cccc2c1C(=O)c1c(O)c3c(c(O)c1C2=O)C[C@@](O)(C(=O)CO)C[C@@H]3O[C@H]1C[C@H](N)[C@H](O[C@@H]2CCCCO2)[C@H](C)O1`, the Potency was 0.685 µM (active). In the case of `COc1cc(-c2nn(C3CCC(N4CCN(C(C)=O)CC4)CC3)c3ncnc(N)c23)ccc1NC(=O)c1cc2ccccc2n1C` (stereo not given), the Potency is reported as 30.6 µM (active). With `CCCCc1oc2ccc(NS(C)(=O)=O)cc2c1C(=O)c1ccc(OCCCN(CCCC)CCCC)cc1` the Potency was 27.3 µM (active). `CCC1C(=O)N(C)c2cnc(Nc3ccc(C(=O)NC4CCN(C)CC4)cc3OC)nc2N1C1CCCC1` (stereo not given) was tested, and the Potency was 0.0432 µM (active). For `COC(C(=O)N1Cc2[nH]nc(NC(=O)c3ccc(N4CCN(C)CC4)cc3)c2C1)c1ccccc1` (stereo not given), the Potency was 7.69 µM (active). In the case of `C=CC(=O)Nc1cccc(Oc2nc(Nc3ccc(N4CCN(C)CC4)cc3)ncc2Cl)c1`, the Potency is reported as 7.69 µM (active). For `COc1cc(F)c(F)c(Nc2ccc(I)cc2F)c1NS(=O)(=O)C1(CC(O)CO)CC1` (stereo not given), the “activity change, negative = viability loss” value was -22.7%. For `Cc1cc(C2CCCCC2)n(O)c(=O)c1`, the Potency was 3.53 µM (active). `CC[C@@]1(O)C(=O)OCc2c1cc1n(c2=O)Cc2cc3c(CN(C)C)c(O)ccc3nc2-1` was tested, and the Potency was 0.273 µM (active). For `COc1cc2c(c(OC)c1OC)-c1ccc(OC)c(=O)cc1[C@@H](NC(C)=O)CC2`, the Potency was 0.126 µM (active). For `O=C(Nc1cccnc1)N1CCC(Cc2cccc(Oc3ccc(C(F)(F)F)cn3)c2)CC1`, the Potency was 6.85 µM (active). `CC(C)(C)C(=O)OCOP(=O)(COCCn1cnc2c(N)ncnc21)OCOC(=O)C(C)(C)C` was tested, and the Potency was 6.85 µM (active). `Cc1cnc(CNC(=O)c2c(=O)c3ccc(N4CCCN(C)CC4)nc3n3c2sc2ccccc23)cn1` was tested, and the Potency was 1.11 µM (active). `OC[C@H]1O[C@@H](n2cnc3c(=S)nc[nH]c32)[C@H](O)[C@@H]1O` was tested, and the Potency was 2.73 µM (active). With `COc1cc2c(Nc3ccc(NC(=O)c4ccccc4)cc3)ncnc2cc1OCCCN1CCOCC1` the Potency was 34.3 µM (active). With `Cc1c(C)n(Cc2ccc(-c3ccccc3C(=O)O)cc2)c2ccc(C(=O)N[C@@H](C)c3ccc([N+](=O)[O-])cc3)cc12` the “activity change, negative = viability loss” value was -26.3%. `Cc1nc(NC(=O)N2CCCC2C(N)=O)sc1-c1csc(C(C)(C)C)n1` (stereo not given) was tested, and the Potency was 27.3 µM (active). For `NC(=O)c1cnc(-c2ccc(C3(N)CCC3)cc2)c(-c2ccccc2)c1`, the Potency was 27.3 µM (active). With `Cc1c2oc3c(C)ccc(C(=O)N[C@@H]4C(=O)N[C@H](C(C)C)C(=O)N5CCC[C@H]5C(=O)N(C)CC(=O)N(C)[C@@H](C(C)C)C(=O)O[C@@H]4C)c3nc-2c(C(=O)N[C@@H]2C(=O)N[C@H](C(C)C)C(=O)N3CCC[C@H]3C(=O)N(C)CC(=O)N(C)[C@@H](C(C)C)C(=O)O[C@@H]2C)c(N)c1=O` (I: T[dV]P[Sar][NMeV] / II: T[dV]P[Sar][NMeV]; ester I:1-I:C, II:1-II:C; linker I:N-II:N via Actinocin(9to1)) the Potency was 0.0968 µM (active). With `S=c1nc[nH]c2nc[nH]c12` the Potency was 3.85 µM (active). `CNC(=O)c1ccccc1Sc1ccc2c(/C=C/c3ccccn3)n[nH]c2c1` was tested, and the Potency was 4.32 µM (active). In the case of `CC(C)Oc1ccc(C(=O)NC(CNC(=O)CN(C)C)Cc2ccc(-c3cn4cccc(C(C)O)c4n3)cc2)cc1Cl` (stereo not given), the Potency is reported as 0.243 µM (active).

— PubChem BioAssay AID1345085 (National Center for Advancing Translational Sciences (NCATS), 2018)
% is scaled to controls: 0 for no effect and ±100 for the full control effect; potency is read from the fitted curve at half-maximal effect.
Also: nearly all actives have a fitted effect of over 55% in size.
